TROY signal inh = inhibitors of TROY-dependent NF-kB signaling. Q293 LMP1-TROYcd NF-kB luciferase reporter, 4 h. inhibition, % at 10 µM. actives 0.98% (n = 360,000). AID 1347056;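 active = compounds whose plate-normalised and pattern-corrected inhibition of the luciferase reporter signal at the single screening dose is 50% or more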
LGR2 antag = blocks bursicon-induced cAMP signaling via Drosophila LGR2 | HEK293 LGR2, CRE-luciferase, bursicon-stimulated, 4 h | inhibition, % at 9.99 µM | actives 0.35% (n = 380,000);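 active = drop in luminescence signal, shown as inhibition above about 50% in the replicate tests, limit read from the data, passing the limit was not always enough; inconclusive = probably only some replicates passing the limit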;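 note: agonist challenge used bursicon conditioned medium at about half maximal strength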
EBV LMP1 NFkB = reduces LMP1-driven NF-kappaB luciferase signal; LMP1-induced NF-kappaB luciferase reporter cells, luminescence; inhibition, % at 12.5 µM; actives 0.69% (n = 350,000); in the data active = inhibition above about 41%; inconclusive = no clear call, values can overlap the other calls;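 note: 0% = neutral control wells and 100% = reference inhibitor control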
HSF1 activator = increases HSF-1 driven luciferase reporter signal; actives 1.7% (n = 300,000); NIH3T3-HGL HSF-1 luciferase reporter, MG132, 8 h; 100% = twice DMSO control signal; activation, % at 9 µM;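 active = mean replicate activation of at least 50% with a set share of replicates each reaching 50%; inconclusive = only one of those two conditions met; inactive = mean below 50% and too few replicates reaching it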;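 note: 0% = median of the neutral control wells and 100% = twice that signal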
TWEAK-Fn14 inh = inhibitors of TWEAK-Fn14 interaction signaling. TWEAK-stimulated Fn14 reporter cells, luciferase luminescence, 8 h. inhibition, % at 10 µM. actives 2% (n = 360,000). AID 1159606; in the data active = inhibition above about 50%
HSF1 inh = HSF1 inhibition. NIH3T3-HGL HSE-luciferase, MG132-induced, luminescence 8 h; active compounds read low. activity change, negative = inhibition, % at 7.5 µM (by protocol). actives 0.77% (n = 300,000). AID 2098;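 active = more than half of replicate wells show activity change below -50%, luminescence cut by over half; inconclusive = some wells, but at most half, below -50%; inactive = no replicate well below -50%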;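 note: luciferase reports HSF-1 transcriptional activity via heat shock element; 0% = median of DMSO wells and -100% = zero luminescence signal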
* = called active by the depositor. Rows were chosen to be rich in hits. Some 3.6% of all compounds tested hit in one or more screens of this group.

What do the screens show for `O=C(ONC(=O)C1CCCCC1C(=O)NOC(=O)c1ccccc1)c1ccccc1` (configuration not stated)?
TROY signal inh: 27.1; LGR2 antag: 34.9; EBV LMP1 NFkB: 3.5; TWEAK-Fn14 inh: 51.0*

How did CC(=O)c1cccc(N(C(=O)c2ccco2)C(C(=O)NC2CCCC2)c2ccccc2F)c1 (configuration not stated) do in these assays?
TROY signal inh: -8.2; LGR2 antag: -2.5; EBV LMP1 NFkB: -4.4; HSF1 activator: 1.4; TWEAK-Fn14 inh: 53.2*; HSF1 inh: -0.6

How did COc1ccc(S(=O)(=O)CCC(=O)Nc2cc(C)ccc2OC)cc1 do in these assays?
TROY signal inh: 12.6; LGR2 antag: -5.0; EBV LMP1 NFkB: -1.8; HSF1 activator: -73.1; TWEAK-Fn14 inh: 4.9; HSF1 inh: -66.2*

What do the screens show for `OC(CNCC(c1ccc(Cl)cc1Cl)c1c[nH]c2ccccc12)c1ccccc1` (configuration not stated)?
TROY signal inh: 78.9*; LGR2 antag: 101.9*; EBV LMP1 NFkB: -36.8; HSF1 activator: -36.6; TWEAK-Fn14 inh: 74.0*; HSF1 inh: -30.8

How did COc1ccc(CN(C(=O)/C=C/C(=O)c2ccc(OC)cc2O)C(C(=O)NC2CCCCC2)c2ccncc2)cc1 (configuration not stated) do in these assays?
TROY signal inh: 3.7; LGR2 antag: 13.3; EBV LMP1 NFkB: -1.9; HSF1 activator: -6.1; TWEAK-Fn14 inh: 1.7; HSF1 inh: 3.8

Results for O=C1CCC/C(=N\NC(=O)c2ccc(COc3ccccc3-c3ccccc3)cc2)C1 ?
TROY signal inh: -9.1; LGR2 antag: -2.6; EBV LMP1 NFkB: -5.6; HSF1 activator: 71.9*; TWEAK-Fn14 inh: -9.4; HSF1 inh: 30.5

How did Cc1ccc(C(=O)NC(=C(Cl)Cl)S(=O)(=O)c2ccc(Cl)cc2)cc1 do in these assays?
TROY signal inh: 27.1; LGR2 antag: 19.9; EBV LMP1 NFkB: -44.1; HSF1 activator: 185.1*; TWEAK-Fn14 inh: 93.3*; HSF1 inh: 126.5

How did Cc1ccc(NC2=C(N3CCCCC3)C(=O)c3ccccc3C2=O)cc1 do in these assays?
TROY signal inh: 26.9; LGR2 antag: -14.8; EBV LMP1 NFkB: -2.2; HSF1 activator: -3.1; TWEAK-Fn14 inh: 64.1*; HSF1 inh: 2.2

How did CC(C)Sc1nc(-c2ccccc2)cc(=O)[nH]1 do in these assays?
TROY signal inh: 9.1; EBV LMP1 NFkB: -10.8; HSF1 activator: 4.7; TWEAK-Fn14 inh: -5.9; HSF1 inh: -6.3

What do the screens show for `C/C=C/c1ccc2c(c1)O[C@@H](CN(C)Cc1cncnc1)[C@H](C)CN([C@@H](C)CO)S2(=O)=O`?
LGR2 antag: -28.8

Results for CCOC(=O)c1ccc(Oc2nc(OC)nc(N(C)C)n2)cc1 ?
TROY signal inh: 8.4; EBV LMP1 NFkB: 39.6; HSF1 activator: 11.0; TWEAK-Fn14 inh: -2.9; HSF1 inh: -7.5

What do the screens show for `CC(C)CC(=O)NC(c1cccs1)c1ccc2cccnc2c1O` (configuration not stated)?
TROY signal inh: 23.7; EBV LMP1 NFkB: 37.1; HSF1 activator: 15.5; TWEAK-Fn14 inh: -23.2; HSF1 inh: 15.6

What do the screens show for `COCC(=O)N1CC2(CN[C@@H](CO)c3c2c2ccc(OC)cc2n3C)C1`?
LGR2 antag: 1.4

What do the screens show for `Cc1c(/C=N/NC(=O)CNc2ccccc2)c2ccccn2c1C(=O)c1ccc(Cl)cc1`?
TROY signal inh: 18.3; LGR2 antag: 1.4; EBV LMP1 NFkB: 21.7; HSF1 activator: -16.3; TWEAK-Fn14 inh: 30.6; HSF1 inh: -13.9

Results for O=C(CCCCCN1C(=O)c2ccccc2C1=O)Nc1ccc2c(c1)OCCO2 ?
TROY signal inh: 2.7; EBV LMP1 NFkB: -0.9; HSF1 activator: -18.9; TWEAK-Fn14 inh: 13.3; HSF1 inh: -2.2

Results for COc1ccc(CN(C)C[C@H]2OCCCC[C@H](C)Oc3ccc(NS(=O)(=O)c4c(C)noc4C)cc3C(=O)N([C@@H](C)CO)C[C@@H]2C)cc1 ?
LGR2 antag: -8.3

How did O=C1C=C(Nc2ccccc2O)c2ccccc2C1=O do in these assays?
TROY signal inh: 1.8; LGR2 antag: -1.7; EBV LMP1 NFkB: -4.1; HSF1 activator: 83.9*; TWEAK-Fn14 inh: 16.8; HSF1 inh: 58.5

How did c1ccc(NN=C2c3ccccc3-c3ccccc32)cc1 do in these assays?
TROY signal inh: -25.1; LGR2 antag: -18.3; EBV LMP1 NFkB: -9.3; TWEAK-Fn14 inh: -15.6

How did CCCCOC(=O)c1ccc(NC(=O)c2ccoc2C)cc1 do in these assays?
TROY signal inh: -51.3; EBV LMP1 NFkB: 11.4; HSF1 activator: 39.4; TWEAK-Fn14 inh: -33.5; HSF1 inh: 25.3

What do the screens show for `COc1ccc(/C=N/Nc2cc(C)nc3ccc(Br)cc23)cc1`?
TROY signal inh: -5.6; LGR2 antag: 92.7*; EBV LMP1 NFkB: -25.6; HSF1 activator: 59.4*; TWEAK-Fn14 inh: -50.6; HSF1 inh: 7.2

What do the screens show for `CCCNC(=O)N(C)C[C@H]1Oc2ncc(C3=CCCCC3)cc2C(=O)N([C@@H](C)CO)C[C@H]1C`?
LGR2 antag: 12.4

What do the screens show for `O=C1C=CC(=O)N1N(c1ccccc1)c1ccccc1`?
TROY signal inh: 1.6; LGR2 antag: 10.3; EBV LMP1 NFkB: -4.6; HSF1 activator: 69.1*; TWEAK-Fn14 inh: 19.7; HSF1 inh: 56.8

Results for COc1ccc(Cn2c(CCC(=O)Nc3ccc(C)cc3)nc3cccnc32)cc1 ?
TROY signal inh: 10.8; EBV LMP1 NFkB: 0.7; HSF1 activator: 54.3*; TWEAK-Fn14 inh: -10.0; HSF1 inh: 29.2

Results for OC(COc1ccc2ccccc2c1Br)Cn1cnc(-c2ccccc2)c1 (configuration not stated) ?
TROY signal inh: 12.1; EBV LMP1 NFkB: -3.5; HSF1 activator: -85.1; TWEAK-Fn14 inh: 2.1; HSF1 inh: -81.7*

Results for COc1ccccc1CNC(=O)Cc1ccc(OC)c(OC)c1 ?
TROY signal inh: 13.0; LGR2 antag: 3.6; EBV LMP1 NFkB: 5.3; HSF1 activator: 1.1; TWEAK-Fn14 inh: 67.6*; HSF1 inh: -2.4

What do the screens show for `Cc1noc(C)c1S(=O)(=O)Nc1ccc2c(c1)C(=O)N([C@@H](C)CO)C[C@@H](C)[C@@H](CN(C)CC1CC1)OCCCC[C@@H](C)O2`?
LGR2 antag: -7.2

How did C[C@H](CO)N1C[C@H](C)[C@H](CN(C)Cc2ccccc2)Oc2c(NC(=O)C3CCOCC3)cccc2C1=O do in these assays?
LGR2 antag: -8.2

Results for COc1ccc(N(C(=O)c2ccco2)C(C(=O)NC2CCCCC2)c2cccs2)cc1OC (configuration not stated) ?
EBV LMP1 NFkB: 5.4; HSF1 activator: 13.0; TWEAK-Fn14 inh: 77.3*; HSF1 inh: 1.6

How did COc1cccc(N/C(SCc2ccccc2F)=C(/C#N)C(=O)NCc2cccs2)c1 do in these assays?
TROY signal inh: 8.8; LGR2 antag: 14.5; EBV LMP1 NFkB: -2.6; HSF1 activator: 63.4*; TWEAK-Fn14 inh: 8.5; HSF1 inh: 27.6

How did Cc1ccc(-c2noc(C3CCCN(C(=O)c4ccc(F)cc4F)C3)n2)cc1 (configuration not stated) do in these assays?
TROY signal inh: -14.2; EBV LMP1 NFkB: 2.5; HSF1 activator: 17.1; TWEAK-Fn14 inh: 4.0; HSF1 inh: 3.5

Bioassay records as filed in PubChem.
